# This is a sample that favours compounds with a hit; in the whole collection about 3.5% have one here.
# BoNT-F LC inh = BoNT F light chain protease inhibition; 0.22% of 360,000 active; AID 588497; inhibition, % at 10 µM; Multiplex microsphere protease cleavage assay, flow cytometry; in the data active means inhibition above about 35%, passing the limit was not always enough; inconclusive means no clear call, values can overlap the other calls
# BoNT-A LC inh2 = BoNT A light chain protease inhibition | multiplex microsphere protease substrate cleavage, flow cytometry | inhibition, % at 10 µM | 0.17% of 360,000 active | AID 588499
# Autofluor counter = flagged as autofluorescent in microsphere protease counterscreen; fluorescence intensity (test concentration not listed); 3.1% of 360,000 active; compound autofluorescence counterscreen, microsphere flow cytometry; active compounds read high; in the data active means fluorescence intensity above about 16000; inconclusive means no clear call, values can overlap the other calls
# Anthrax LF prot = inhibitors of Bacillus anthracis lethal factor protease. P15917. multiplex microsphere protease cleavage assay, LF. inhibition, % at 10 µM. 0.12% of 360,000 active. AID 588501
# Target sequence (P15917 whole entry, looked up): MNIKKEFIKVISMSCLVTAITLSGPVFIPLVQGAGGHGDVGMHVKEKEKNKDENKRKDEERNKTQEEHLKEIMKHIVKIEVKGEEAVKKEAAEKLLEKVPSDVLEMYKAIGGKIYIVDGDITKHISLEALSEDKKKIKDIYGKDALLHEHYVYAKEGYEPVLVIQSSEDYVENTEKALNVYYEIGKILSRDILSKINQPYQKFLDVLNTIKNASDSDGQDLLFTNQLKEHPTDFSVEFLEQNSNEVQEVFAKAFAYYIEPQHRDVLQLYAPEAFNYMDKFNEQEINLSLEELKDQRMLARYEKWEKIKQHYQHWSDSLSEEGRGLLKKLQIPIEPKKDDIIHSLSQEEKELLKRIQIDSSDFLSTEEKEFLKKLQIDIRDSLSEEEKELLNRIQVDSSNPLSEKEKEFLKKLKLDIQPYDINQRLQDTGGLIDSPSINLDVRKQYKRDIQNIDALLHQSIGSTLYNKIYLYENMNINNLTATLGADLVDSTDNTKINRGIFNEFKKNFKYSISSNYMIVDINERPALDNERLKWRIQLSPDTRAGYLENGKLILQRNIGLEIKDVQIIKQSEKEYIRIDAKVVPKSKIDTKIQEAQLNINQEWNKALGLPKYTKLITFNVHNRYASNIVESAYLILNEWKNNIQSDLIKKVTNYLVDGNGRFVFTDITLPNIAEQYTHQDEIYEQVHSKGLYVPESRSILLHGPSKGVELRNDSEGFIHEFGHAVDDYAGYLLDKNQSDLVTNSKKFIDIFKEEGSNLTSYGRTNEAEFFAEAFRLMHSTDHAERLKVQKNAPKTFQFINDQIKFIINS
# Hits are given with their value; 0 = inactive; ? = inconclusive. Unless noted, no stated cut-off is given here; in the data, active means inhibition above about 30%; inconclusive means no clear call, values can overlap the other calls; inactive means below that.
SMILES,BoNT-F LC inh,BoNT-A LC inh2,Autofluor counter,Anthrax LF prot
COc1ccc(NC(=O)C2Cc3c(-c4cccc(F)c4)ccnc3O2)cc1OC (stereo not given),0,0,0,0
O=[N+]([O-])/C=C\c1ccc(N2CCCC2)c(F)c1,0,60,0,32
Cc1cccc(C)c1NC(=O)CSC(=S)N1CCCC1,0,0,0,0
Cc1oc(C(=O)Nc2ccc(C(=O)O)cc2)cc1COc1ccccc1,0,0,16440,0
O=C(C(=O)N1CCCCCC1)c1c[nH]c2ccccc12,?,0,0,0
CCN(CC)C(=O)c1ccc2c(=O)n(CCOC)c(=S)[nH]c2c1,0,?,20993,0
CCOC(=O)C1=C(c2ccccc2)Nc2ncnn2C1c1cc(OC)ccc1OC (stereo not given),0,0,21867,0
COc1cccc(OC)c1NC(=O)Cn1nc(-c2ccc3c(c2)OCCO3)ccc1=O,0,0,0,0
CC(C)CC(NC(=O)OC(C)(C)C)C(=O)O (stereo not given),0,0,0,0
COCCNC(=O)CSc1nc2cc(OC)c(OC)cc2c(=O)n1Cc1ccco1,0,?,16515,0
COc1ccc(/C=C2/CCOC2=O)cc1,0,0,0,0
C=CCCC(=O)N1C[C@H]2CON(C)[C@H]2C[C@H]1c1ccc(N2CCCCC2)cc1,0,0,0,0
CCCCNc1c2c(nc3c(-c4ccccc4)c(C)nn13)CCC2,0,0,20079,0
Cc1cc(C)n2nc(SCC(=O)N3CC(C)CC(C)C3)nc2n1 (stereo not given),0,0,0,0
CCCNC(=O)c1ccc(N2CCC3(CC2)CC(c2cccc(Br)c2)=NO3)c(NC(=O)c2ccc(Cl)c([N+](=O)[O-])c2)c1,0,0,0,0
Cc1cc(C)c(OCC(=O)OCC(=O)N(C)C2CCS(=O)(=O)C2)c(C)c1 (stereo not given),0,0,0,0
CCn1c(CNC(=O)COc2c(C)cccc2C)nnc1SCC(=O)Nc1nccs1,0,0,17164,0
CCOc1ccc(N/C=C/C(=O)c2ccc(OC)c(OC)c2)cc1,0,0,0,0
C/C(=C\C(=O)Nc1cc(C)on1)c1ccccc1,0,0,22891,0
Cc1ccc2nsnc2c1S(=O)(=O)N1CCOCC1,0,0,22875,0
S=c1[nH]nc(COc2ccccc2)n1/N=C/c1c(Cl)cccc1Cl,0,0,0,0
CNC(=O)c1cc(S(=O)(=O)Nc2ccc3c(c2)OCO3)ccc1C,0,0,?,0
N#CCc1ccc(-c2cccc3nccn23)cc1,0,0,0,0
NC(=O)C1(N2CCCCC2)CCN(Cc2ccc(Br)cc2)CC1,?,?,0,0
O=C(NCc1cccs1)c1cc(-c2ccccc2)on1,0,0,0,0
SMILES,BoNT-F LC inh,BoNT-A LC inh2,Autofluor counter,Anthrax LF prot
O=S(=O)(Cc1ccccc1)N1CCC(c2nc(-c3cccs3)no2)CC1,0,?,18652,0
O=c1c2ccccc2nc(CN2CCCCCC2)n1-c1ccc(F)cc1,0,0,24642,0
CC(C)C[C@@H]1COc2cc(N3CCSCC3)ccc2S(=O)(=O)N1,0,0,0,0
N#C/C(=C/c1ccc(Sc2nc3ccccc3[nH]2)o1)c1cccc(Br)c1,0,0,0,0
COc1ccccc1N(C(=O)c1ccco1)C(C(=O)NC1CCCC1)c1ccc(N2CCOCC2)cc1 (stereo not given),0,0,0,0
O=S(=O)(c1ccccc1)N1CCN(C2CCN(Cc3ccccc3)CC2)CC1,0,0,0,0
CC(Sc1nnc(-c2ccccc2F)n1C)C(=O)NC1CCCCC1 (stereo not given),0,0,0,0
CCn1c(SCc2nc3ccccc3[nH]2)nnc1-c1ccc(OC)cc1,0,0,23993,0
COc1ccc(OC)c(NC(=O)Nc2cccc(Cn3cccn3)c2)c1,0,0,21355,0
CCOC(=O)N1CCN(C(=O)CSCc2ccccc2)CC1,0,0,0,0
CCn1nc(C)c(NC(=O)/C=C/c2cnn(C)c2)c1C,0,0,19664,0
CCN1CCN(C(=O)c2ccc(CS(=O)(=O)Cc3ccccc3F)o2)CC1,0,0,25125,0
COc1ccccc1-c1nn2c(-c3ccco3)nnc2s1,0,0,21284,0
NS(=O)(=O)c1ccc(CNC(=O)Cc2ccsc2)cc1,0,0,0,0
CN1CCN(c2nc3c(c(=O)[nH]c(=O)n3C)n2CCCSc2ncccn2)CC1,0,0,22784,0
O=C(NC1CCCCC1)C(c1ccc(F)cc1)N(Cc1ccco1)C(=O)Cn1nnc2ccccc21 (stereo not given),0,0,18842,0
CCc1ccc(N2C(=O)CC(=O)NC2=O)cc1,0,0,0,0
O=C(CSc1nnc2scc(-c3ccc(Cl)cc3)n12)NCc1ccco1,0,0,25480,0
CC1CCN(C(=O)c2ccccc2NC(=O)Nc2ccccc2)CC1,0,0,0,0
CC1(C)Cc2c(sc3ncnc(N)c23)CO1,0,0,18415,0
CN(C)C(=O)[C@H]1C[C@H]1[C@@H](O)[C@H](CO)NC(=O)[C@H](COCc1ccccc1)NC(=O)OC(C)(C)C,0,0,0,0
Fc1ccc(CSc2ncnc3sc4c(c23)CCCC4)cc1,0,0,19865,0
O=C(Cc1ccccc1)N1CCCC(c2nc(-c3cccs3)no2)C1 (stereo not given),0,0,23522,0
CCOC(=O)C1=C(CSCC(=O)OC)NC(=O)NC1c1cc(C)ccc1C (stereo not given),0,0,22020,0
COc1ccc(C(=O)Nc2cc([N+](=O)[O-])ccc2N2CCN(C)CC2)cc1,0,0,19500,0
SMILES,BoNT-F LC inh,BoNT-A LC inh2,Autofluor counter,Anthrax LF prot
CCN(CC)CCCOC(=O)C(OC(C)C)(c1ccccc1)c1ccccc1,43,36,?,0
CO/N=C(/C(=O)N[C@@H]1C(=O)N2C(C(=O)O)=CCS[C@H]12)c1cnc(N)s1,0,0,0,0
CS(=O)(=O)N(Cc1ccc(C(=O)NCCSCc2ccco2)cc1)c1ccccc1,0,0,21841,0
Cc1ccc(C(=O)Nc2nccs2)s1,0,0,0,0
CCNC(=O)C1(C)CCCN(C(=O)C2(c3ccc(Cl)cc3)CCCC2)C1 (stereo not given),0,0,0,0
O=[N+]([O-])c1cc(-n2cnnn2)ccc1N1CCC(Cc2ccccc2)CC1,0,0,16952,0
N#Cc1cc([N+](=O)[O-])ccc1NC(=O)CSc1n[nH]c(=O)[nH]c1=O,0,0,0,0
Cc1cccc(NS(=O)(=O)c2cc(C(=O)N3CCCCCC3)ccc2C)c1,0,0,?,0
CN1CCN(c2ccc([N+](=O)[O-])cc2NC(=O)c2ccccc2)CC1,0,?,16981,0
CCOC(=O)CN(C(=O)Cn1nnc(-c2ccc(C)cc2)n1)C(CC)C(=O)NC1CCCC1 (stereo not given),0,0,22718,0
CC1(C(=O)NS(=O)(=O)c2cccc(C#N)c2)CCN1C(=O)c1cccc2ccccc12 (stereo not given),0,0,0,0
Cc1sc(NC(=O)c2ccco2)c(CN2CCN(c3ccccn3)CC2)c1C,0,0,23314,0
CCOC(=O)c1c(C)[nH]c(C)c1S(=O)(=O)NCCN1CCN(c2ccccc2F)CC1,0,0,0,0
